Screening results (PubChem)
Compounds with a hit are over-represented: about 5.9% of the library has one in this group of screens.
KB-3-1 tox: kills parental KB-3-1 adenocarcinoma cells | KB-3-1 viability, CellTiter-Glo ATP luminescence, 72 h | Potency, µM (doses to about 46.1 µM), actives largely listed as cytotoxic | 1.4% of 400,000 active; also: % is scaled to controls: 0 for no effect and ±100 for the full control effect; nearly all actives have a fitted effect of over 60% in size
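Cytotoxicity in the drug-sensitive parental line KB-3-1 was scored as loss of CellTiter-Glo luminescence following 72 h incubation with compound. Values come from curve fitting of normalized concentration-response data.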
ATXN viability: viability counter-screen for ATXN expression inhibitors. S2 cells (HEK-293 line with an ATXN2-luciferase reporter) viability, CellTiter-Fluor protease fluorescence, 24 h. Potency, µM (doses to about 56.7 µM), usual class: cytotoxic. 0.49% of 400,000 active; also: nearly all actives have a fitted effect of over 40% in size
KB-V1 cytotox: KB-V1 MDR subline cytotoxicity | KB-V1 MDR cells viability, CellTiter-Glo, 72 h | 3.4% of 400,000 active | Potency, µM (highest dose often 46.1 µM), hits mostly cytotoxic; also: % is scaled to controls: 0 for no effect and ±100 for the full control effect; nearly all actives have a fitted effect of over 60% in size
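KB-V1 cells (P-gp-expressing MDR subline of KB-3-1) in phenol-red-free DMEM with 10% FBS were exposed to library compounds over a concentration series for 72 h at 37 degrees C. Viability read by CellTiter-Glo luminescence; concentration-effect curves fitted after normalization.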
TGFb inhibitor: TGF-b pathway inhibition. Potency, µM (doses to about 46.1 µM), without a hit: at the highest dose activity, negative = inhibition, hits mostly inhibitors. HepG2 CAGA-GFP TGF-b/SMAD3 reporter, GFP fluorescence, 18 h; TGF-beta stimulated, 500 pg/mL final. 1.2% of 410,000 active. AID 588855; also: % is scaled to controls: 0 for no effect and ±100 for the full control effect; nearly all actives have a fitted effect of over 65% in size
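Read-out: total well GFP (ex488/em500-530) summed from mean per-cell fluorescence. Cells: HEPG2 CAGA-GFP, 1% FBS DMEM, 18 h at 37 degrees C with 500 pg/mL final TGF-beta. Unstimulated wells served as the full-inhibition control; stimulated DMSO wells = 0%.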
ATXN2 expr inh: ATXN2 expression inhibition. HEK-293 ATXN2-luciferase reporter, luminescence, 24 h. Potency, µM (series often up to 57 µM), without a hit: top-dose activity change, negative = inhibition, most hits filed as inhibitors. 0.72% of 360,000 active; also: % is scaled to controls: 0 for no effect and ±100 for the full control effect; nearly all actives have a fitted effect of over 55% in size
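qHTS (up to 57 uM final) was run with 24 h compound exposure of reporter cells at 37 °C. Each well was multiplexed: SteadyGlo luminescence measured ATXN2-luciferase expression after a fluorogenic Gly-Phe-AFC viability readout (25 uM final).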
HepG2 viability: counter-screen for TGF-b inhibitors: cytotoxicity in HepG2 cells. AID 588856. HepG2 CAGA-GFP viability, ATP luminescence, 18 h. Potency, µM (highest dose often 46.1 µM), without a hit: at the top dose activity change, negative = cytotoxicity, hits mostly cytotoxic. 0.76% of 410,000 active
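CellTiter-Glo luminescence gave cytotoxicity after 18 hours at 37 degrees C. The cells were HepG2 CAGA-GFP in 1% FBS DMEM, stimulated with 500 pg/mL TGF-beta after compound addition. %Activity was normalised to no-cell wells (complete cell-killing) and DMSO (no toxicity), and curves were fitted and classified.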
* marks the source's active call; other numbers are inactive results; i = inactive; ? = inconclusive; . = no result shown; ! = not active in a repeat. Calls follow the shape of the dose curve; as a rule, active = well fitted curve in the direction sought with a large enough effect; inconclusive = small, poorly fitted or top-dose-only effect, or another doubt; inactive = no such curve, though single readings can be large; an effect the other way counts as inactive or inconclusive. Potency is read from the fitted curve at half-maximal effect.

SMILES	KB-3-1 tox	ATXN viability	KB-V1 cytotox	TGFb inhibitor	ATXN2 expr inh	HepG2 viability
Cc1nn(C(=O)c2cccc(F)c2)c(C)c1S(=O)(=O)N1CCOCC1	i	i	i	0%	9%	-19%
Cc1nnc(N2CCCC(C(=O)NCc3ccc(OC(C)C)cc3)C2)c2nn(-c3ccccc3)c(C)c12 (stereo not given)	i	16µM*	i	-28%	?	-25%
Cc1cccc(N2CCN(C(=O)c3cc4ccc5cccnc5c4[nH]3)CC2C)c1 (stereo not given)	i	.	i	?	.	-35%
CCc1ccc(-c2nn(CC(=O)Nc3ccccc3C)c3c2cnc2ccc(C)cc23)cc1	i	i	?	2%	14%	-1%
CCN(CC)C(=O)CSc1nnc(-c2ccccc2)c(-c2ccccc2)n1	i	i	3.3µM*	-13%	1%	-2%
CN(C)c1cc(-c2ccccc2)nc(N)n1	21µM*	i	?	2%	7%	0%
CN(Cc1ccccc1)c1ccc(C=O)cc1	i	.	i	-15%	.	-1%
Cc1nnc(NC(=O)C2CC(=O)N(c3ccc4c(c3)OCCO4)C2)s1 (stereo not given)	i	i	?	5%	7%	-15%
Cc1nn(-c2cc(C(F)(F)F)ccc2Cl)c2nc(C(F)(F)F)[nH]c(=O)c12	i	?	?	?	-1%	6%
C=CCNC(=O)C(=O)c1c(-c2ccccc2)[nH]c2ccccc12	i	i	?	-2%	-3%	14%
CCCN1CCN(CCCNC(=S)Nc2ccc3nc(N4CCN(CC)CC4)cc(C)c3c2)CC1	i	i	?	-3%	.	-26%
CNc1ccc(C(=O)Oc2cc(O/N=[N+](\[O-])N(C)C)c([N+](=O)[O-])cc2[N+](=O)[O-])cc1	.	.	.	-11%	.	-1%
CC(C)CCSc1nc2c(c(=O)n(C)c(=O)n2C)n1Cc1ccccc1Cl	i	i	?	-3%	21%	-25%
CCCCC(O)(CCCC)C(=O)NN(C(=O)OCC)c1ccccc1	i	i	13µM*	-11%	4%	-5%
Clc1ccc(CSc2nc3ncccc3[nH]2)cc1	i	.	i	?	.	-30%
Cc1ccc(CNCc2c(C(=O)O)n(Cc3ccc(C)cc3)c3cc(C)ccc23)cc1	i	.	i	28µM*	?	-108%
CCc1ccc(-c2[nH]nc3nc(-c4ccc(OC)cc4)cc(C(=O)NCCCOC)c23)cc1	i	i	?	-23%	15%	2%
CCOC(=O)c1c(N)sc2c1CCN(Cc1ccccc1)C2	15µM*!	i	i	7%	-14%	-3%
CSc1nccc(-c2cc(Cl)c3c(c2)CC(CNC(=O)c2nonc2C)O3)n1 (stereo not given)	.	i	.	.	.	.
CCN(Cc1ccccc1)C(=O)CN1C(=O)CSc2ccc(S(=O)(=O)N(CC)CC)cc21	i	i	i	-13%	-5%	5%
CC(=O)c1c(C)oc2ccc(NS(=O)(=O)c3ccc(F)cc3C)cc12	i	i	10µM*	?	-14%	-15%
C=CC[C@@H](CC(=O)N[C@H](CO)Cc1ccccc1)C(=O)N[C@H](COC(=O)[C@@H](CC=C)Cc1ccc(F)cc1)C(C)(C)C	21µM*	?	i	?	?	-26%
COCCN(C(=O)CCl)C(C(=O)NC1CCCCC1)c1ccccc1C (stereo not given)	13µM*	.	21µM*	?	?	-76%
CC(C)(C)C(=O)Nc1sc(-c2ccccc2)cc1C(=O)O	6.5µM*	i	?	-5%	180%	1%
O=C(CN1CCN(C/C=C/c2ccccc2)CC1)Nc1cc([N+](=O)[O-])ccc1Cl	?	i	23µM*	?	-14%	-65%
Cc1ccc(S(=O)(=O)Nc2ccc3ncccc3c2[N+](=O)[O-])cc1	18µM*	i	21µM*	0%	11%	4%
